Screening data deposited in PubChem BioAssay by National Center for Advancing Translational Sciences (NCATS).
mIDH1 inhibitor = inhibitors of human mutant IDH1 R132H. IDH1-R132H enzyme, NADPH consumption, diaphorase/resazurin fluorescence. Potency, µM (highest dose often 76.6 µM), usual class: inhibitors. 390,000 compounds, 0.093% hits. AID 602179; further: nearly all actives have a fitted effect of over 65% in size
Target sequence (O75874 whole entry R132H, stated change not applied): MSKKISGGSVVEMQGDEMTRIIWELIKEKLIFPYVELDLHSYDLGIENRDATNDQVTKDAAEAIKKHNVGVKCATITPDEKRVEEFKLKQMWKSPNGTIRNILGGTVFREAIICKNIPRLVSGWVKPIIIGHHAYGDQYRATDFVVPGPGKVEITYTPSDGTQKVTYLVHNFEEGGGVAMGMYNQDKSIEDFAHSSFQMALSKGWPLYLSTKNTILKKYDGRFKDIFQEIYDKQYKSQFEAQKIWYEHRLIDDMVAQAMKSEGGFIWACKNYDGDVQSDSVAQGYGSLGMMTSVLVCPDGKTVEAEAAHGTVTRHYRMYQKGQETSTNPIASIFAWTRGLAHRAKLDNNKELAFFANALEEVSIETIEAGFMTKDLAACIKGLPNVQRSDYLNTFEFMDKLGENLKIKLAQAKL
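IDH1-R132H (0.5 ug/mL) preincubated 30 min with compound, then NADPH (0.016 mM) and alpha-KG (2 mM) added; 80 min at RT, pH 7.5. Remaining NADPH coupled via diaphorase/resazurin to fluorescence (540/590 nm); concentration-response curves normalized to no-enzyme control.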
PTHR1 ag = agonists of human PTHR1 parathyroid hormone receptor; HEK293 GP2 PTHR1 cells, GloSensor cAMP luminescence, 1 h; Potency, µM (titrated, usually from 115 µM), actives largely listed as activators; 410,000 compounds, 0.075% hits; AID 743266; further: nearly all actives have a fitted effect of over 55% in size
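HEK-293-derived GP2 cells expressing PTHR1 and a GloSensor cAMP reporter, 3,000/well, plated overnight, given luciferin plus IBMX (each 0.5 mM as added) for 1 h at 37 °C, then compound for 1 h at 37 °C. Luminescence was read after 15 min at room temperature.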
GLP-1R agonist = activates the human GLP-1 receptor; Potency, µM (highest dose often 45.6 µM), hits mostly activators; 380,000 compounds, 0.007% hits; AID 624172; P43220; HEK293 GLP-1R CRE-luciferase, luminescence, 4-6 h; cells express a hypersensitive GLP-1R form
GLP-1R inv ag = acts as inverse agonist at human GLP-1 receptor; HEK293 GLP-1R CRE-luciferase, luminescence, 24 h; GLP-1R form is constitutively active; 410,000 compounds, 1.6% hits; AID 624417; P43220; Potency, µM (doses to about 38.3 µM), hits mostly inhibitors; further: nearly all actives have a fitted effect of over 55% in size
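Stable HEK293 clone (constitutively active GLP-1R + cAMP-response luciferase); 200 cells/uL plated, 12 h pre-culture, compound 24 hr, 37 deg C/5% CO2; detection reagent 12 min RT; luminescence.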
LDHA inh = LDHA (human) enzyme inhibition; P00338; purified LDHA, NADH/diaphorase-resazurin fluorescence; stronger effect = lower value; activity change, % (values are at about 110 or 230 µM); 480,000 compounds, 0.15% hits; AID 1347041; in the data active means activity change below about -30%; inconclusive means mostly about -25% to -30%
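Remaining NADH was detected by diaphorase (0.133 mg/mL) converting 37 µM resazurin to fluorescent resorufin, read at 0 and 20 minutes. The preceding 5-minute room-temperature reaction used 2 nM LDHA, 0.2 mM sodium pyruvate and 0.06 mM NADH at pH 7.4.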
HEK293 tox = cytotoxicity counter-screen for GLP-1 receptor inverse agonists; HEK293 cAMP-luciferase reporter cells, luminescence, 24 h; 410,000 compounds, 0.13% hits; Potency, µM (highest dose often 38.3 µM), usual class: inhibitors;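 further: loss of luciferase light is scored as toxicity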
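Compound-treated cells are incubated 24 hr at 37 deg C under 5% CO2 after a 12 hour attachment period, then luciferase detection reagent is added and luminescence is measured following 12 min at room temperature; lowered signal indicates toxicity.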
Hits are given with their value; i = inactive; ? = inconclusive; nt = no result given. Compounds with a hit are over-represented: about 1.7% of the library has one in this group of screens. Unless noted, the call rests on the fitted dose curve; in most records, active means well fitted curve in the direction sought with a large enough effect; inconclusive means small, poorly fitted or top-dose-only effect, or another doubt; inactive means no such curve, though single readings can be large; an effect the other way counts as inactive or inconclusive.

SMILES	mIDH1 inhibitor	PTHR1 ag	GLP-1R agonist	GLP-1R inv ag	LDHA inh	HEK293 tox
CCOC(=O)C(NC=O)C(OC(=O)CC1c2ccccc2-c2ccccc21)c1ccccc1 (stereo unspecified)	nt	nt	nt	nt	i	nt
COc1ccc(C(=O)N/N=C/c2ccc(OC)c(CN3CCCc4ccccc43)c2)cc1	i	i	i	10µM	i	i
CCN(CC)CCOc1ccc2c(c1)C(=NO)c1cc(OCCN(CC)CC)ccc1-2	i	i	i	?	i	?
Fc1ccc(Oc2nc(-c3ccccn3)nc3ccccc23)cc1	i	i	i	2.82µM	i	?
Cc1ccc(S(=O)(=O)N2[C@@H](c3ccc(Cl)cc3)C(C(=O)O)=CC[C@H]2c2ccc(C(C)C)cc2)cc1	i	i	i	6.31µM	i	i
Cc1ccc(NC(=O)NCCc2c[nH]c3ccccc23)cc1	nt	nt	nt	nt	i	nt
Cc1cc(Br)cc(C)c1OC(C)C(=O)O (stereo unspecified)	nt	nt	nt	nt	i	nt
O=C(Nc1cccc(S(=O)(=O)N2CCCC2)c1)C1CC(=O)N(C2CCCC2)C1 (stereo unspecified)	nt	nt	nt	nt	i	nt
N#C/C(=N\Nc1ccc(S(=O)(=O)N2CCOCC2)cc1)C(N)=S	i	i	i	?	i	?
O=C(NC1CCCCC1)c1cc(C2CC2)nn1-c1ccccc1	i	i	i	5.62µM	i	i
O=C(Oc1ccc2c(-c3cc4ccccc4oc3=O)cc(=O)oc2c1)N1CCOCC1	nt	nt	nt	nt	i	nt
CCN(CC)CCCNC(=O)c1cc(-c2ccc(Cl)c(Cl)c2)on1	i	i	i	5.6µM	i	?
CN(C)Cc1cc(C(C)(C)c2ccccc2)ccc1O	i	i	i	10µM	i	i
CCN(CC)S(=O)(=O)c1ccc(N2CCN(c3ccccc3OC)CC2)c(N)c1	i	i	i	10µM	i	i
Nc1ccc(C(=O)N/N=C\c2ccc(OC(=O)c3ccccc3Cl)cc2)cc1	i	i	i	i	i	i
Cc1ccc(NC(=O)CSc2nncn2C)c(C)c1	i	i	i	i	i	i
Cc1cc(C)c(NC(=O)C(C)SCCO)c(C)c1 (stereo unspecified)	nt	nt	nt	nt	i	nt
O=C(NC(NNc1ccc([N+](=O)[O-])cc1)(C(F)(F)F)C(F)(F)F)c1ccccc1Cl	i	i	i	i	i	i
CC(NC(=O)CN(c1ccc(Cl)cc1Cl)S(=O)(=O)c1ccccc1)c1ccccc1 (stereo unspecified)	i	i	nt	8.9µM	i	i
Cc1ccccc1NC(=O)N1CCc2c(sc3c2CCCC3)C1c1ccccc1 (stereo unspecified)	i	i	nt	10µM	i	i
CCOc1ccc(NC(=O)CN(C)C(=O)c2cn(-c3ccc(F)cc3)nc2-c2cccc(OC)c2)cc1OCC	i	i	i	4.5µM	i	i
Clc1ccc(N2CCN(c3ncnc4nc[nH]c34)CC2)cc1Cl	nt	nt	nt	nt	-31	nt
O=C(NC1CCCCCC1)c1nc(-c2ccccc2)n(-c2ccccc2)n1	nt	nt	nt	nt	i	nt
COc1ccc(OC)c(NC2=C(c3ccccc3)C(=O)c3ccccc32)c1	i	i	nt	?	i	?
Cc1oc2ccc(OC(=O)c3ccccc3F)cc2c1C(=O)OC(C)C	nt	nt	nt	nt	i	nt
SMILES	mIDH1 inhibitor	PTHR1 ag	GLP-1R agonist	GLP-1R inv ag	LDHA inh	HEK293 tox
CCc1c(C2(O)CCCCC2)[nH]c2c(C(=O)OC)cc(Cl)cc12	i	i	i	?	i	i
CCOC(=O)N1CCc2c(sc(NCc3ccc(N(CC)CC)cc3)c2C(=O)Nc2cc(OC)ccc2OC)C1	i	40µM	nt	i	i	i
C=CCc1cccc(/C=N/NC(=O)CNc2ccccc2)c1O	i	i	i	3.5µM	i	?
Cc1ccc(-n2sc3cc(F)ccc3c2=O)c(C)c1	i	i	i	?	i	?
COc1ccc(S(=O)(=O)N2CCc3ccccc32)cc1C(=O)Nc1cccnc1	i	i	10µM	i	i	i
Cc1ccc(C(=O)N(c2ccccc2)C2CC(C)N(C(=O)c3ccco3)c3ccccc32)cc1 (stereo unspecified)	i	i	i	10µM	i	i
Cc1cc(C)n(CCCN2CCC(C(=O)Nc3cccc(-c4cccc(F)c4)c3)CC2)n1	i	i	i	7.1µM	i	?
COc1ccccc1-c1nn(-c2ccccc2)cc1C(=O)N1CCc2ccccc2C1	i	i	i	10µM	i	i
O=c1[nH]c2c(s1)C(c1ccccc1)C1C3CCC(C3)C1S2 (stereo unspecified)	i	i	i	6.31µM	i	i
O=C(Nc1ccc(Br)cc1F)c1cccs1	nt	nt	nt	nt	i	nt
CCc1c(C)sc2c1CCN(C(=O)Nc1cc(OC)c(OC)c(OC)c1)C2c1ccccc1 (stereo unspecified)	i	i	nt	10µM	i	i
COC(=O)CCNCc1ccccc1	nt	nt	nt	nt	i	nt
CCOc1ccc(-c2nc(CS(=O)Cc3ccccc3)cs2)cc1OC (stereo unspecified)	nt	nt	nt	nt	i	nt
Cn1c(C2=C(O)CN(c3ccc(C(=O)O)cc3)C2=N)nc2ccccc21	nt	nt	nt	nt	i	nt
CCCc1cc(=O)oc2cc(OCC(=O)Nc3ccc(S(N)(=O)=O)cc3)ccc12	i	i	i	i	-37	i
COc1ccc(S(=O)(=O)N(CC(=O)N2CCN(c3ccccc3OC)CC2)c2ccccc2)cc1	i	i	i	10µM	i	i
c1ccc(-c2cc(-c3ccc(N4CCOCC4)cc3)nc3ccccc23)cc1	i	i	i	i	i	i
COCc1cnc2c(c1SCc1ccccc1)c(=O)n(C)c(=O)n2C	nt	nt	nt	nt	i	nt
CN1CCN(C(=O)CCCN2C(=O)/C(=C/c3ccc(Cl)cc3)SC2=S)CC1	i	i	i	10µM	i	?
O=C(Nc1ccc(Cl)cc1)c1cc(S(=O)(=O)N2CCCc3ccccc32)ccc1F	i	i	nt	?	i	i
